Mot1-301 SUMO: SUMOylation pathway inhibition by Mot1-301 growth rescue. S. cerevisiae Mot1-301 growth rescue, ATP luminescence, 38.5C; percent above DMSO median, 100 means doubled. growth rescue, % at 18.8 µM. 320,000 tested, 1% active;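 active means every valid replicate shows activation above 250% relative to neutral control wells; inactive means the rest, any valid replicate at or below 250%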
CHT PAM: human CHT allosteric activation. Q9GZV3. 310,000 tested, 0.49% active. CHT-expressing cells, membrane potential dye, choline EC20; stronger effect = higher value; LV-AA mutant CHT in HEK293 cells. B-score at 10 µM;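 active means initial fluorescence not abnormally high and integrated response B-score, plate-corrected, over 3 SD above library mean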
CHT inh: human CHT choline transport inhibition; 310,000 tested, 0.86% active; B-score at 10 µM; CHT-expressing cells, membrane potential dye, choline response; stronger effect = lower value;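 active means B-score over 3 SD under the library average, and starting fluorescence ratio not unusually high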;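 further: choline stimulus applied at its EC90 after an EC20 pre-addition; B-score computed on integrated fluorescence ratio after choline addition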
MEKK2 WT-MEK5: raises or lowers MEK5 binding to wildtype human MEKK2 PB1 domain | Q9Y2U5 | 290,000 tested, 1.1% active | bead flow cytometry, Alexa488-MEK5 binding to MEKK2 WT; actives lie on both sides | binding response (% of control), % at 10 µM; in the data active means binding response below about 67% or above about 130%
MEKK2 mut-MEK5: signal of MEK5 binding to mutant human MEKK2 PB1 domain; 290,000 tested, 0.35% active; percent response, % at 10 µM; bead flow cytometry, Alexa488-MEK5 binding to MEKK2 mutant; AID 1530; in the data active means percent response above about 24%, passing the limit was not always enough
MEKK3 PB1 HTS: modulators (inhibitors or enhancers) of MEK5 binding to human MEKK3 PB1 domain; 290,000 tested, 1.4% active; bead-based flow cytometry, Alexa488-MEK5 binding to MEKK3; actives lie on both sides; 0 = blocked by unlabeled MEK5, 100 = vehicle; binding response (% of control), % at 10 µM; Q99759;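 active means binding response more than 3 SD above or below the average of its plate-row segment, actives on both sides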;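 further: Alexa488 bead fluorescence after subtracting the streptavidin-only scavenger bead signal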
Target sequence (Q99759 whole entry, looked up, the tested form may be a part): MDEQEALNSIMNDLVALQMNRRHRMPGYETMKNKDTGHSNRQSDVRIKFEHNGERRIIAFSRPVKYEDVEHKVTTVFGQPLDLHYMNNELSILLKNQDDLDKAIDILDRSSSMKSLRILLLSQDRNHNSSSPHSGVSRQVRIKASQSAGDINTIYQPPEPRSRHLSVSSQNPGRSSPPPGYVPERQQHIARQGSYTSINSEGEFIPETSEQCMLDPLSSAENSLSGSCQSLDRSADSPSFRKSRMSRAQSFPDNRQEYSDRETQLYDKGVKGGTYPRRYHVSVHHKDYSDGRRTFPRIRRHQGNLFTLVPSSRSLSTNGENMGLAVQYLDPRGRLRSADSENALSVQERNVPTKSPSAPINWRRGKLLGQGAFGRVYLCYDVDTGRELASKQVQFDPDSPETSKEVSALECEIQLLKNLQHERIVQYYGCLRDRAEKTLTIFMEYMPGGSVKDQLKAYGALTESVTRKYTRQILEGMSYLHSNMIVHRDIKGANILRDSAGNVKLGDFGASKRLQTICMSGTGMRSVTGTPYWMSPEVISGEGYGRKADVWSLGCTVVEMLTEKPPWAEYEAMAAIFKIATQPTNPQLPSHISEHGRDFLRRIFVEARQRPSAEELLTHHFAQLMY
CHT activ conf: confirmation of human choline transporter (CHT) activators; AID 504833; 2,500 tested, 91% active; CHT-expressing cells, membrane potential dye fluorescence (FDSS); % of choline EC20–EC90 response window; HEK293 expressing CHT LV-AA mutant; choline added at its EC20; shares compounds with CHT PAM; activation, % at 10 µM;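 active means primary screen active, with duplicate mean activation above negative control mean plus 3 SD, cut at about 11% in these data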
HEK293 MP dye: counter-screen for CHT activators: effect in parental HEK293 cells | shares compounds with CHT PAM | membrane potential dye fluorescence (FDSS); measured after EC20 choline addition | ratio readout change at 10 µM, hits read low | 2,500 tested, 62% active;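 active means duplicate-averaged ratio beyond 3 SD from buffer wells, up or down, though filed actives are nearly all decreases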
Each line names hits and unclear results; the compound was inactive in the other large screens (follow-up assays come after a bar, where shown). Most compounds without a hit are left out; they make up all but 4.1% or so of the library.

CC(C)=C(NC(=O)c1ccccc1)C(=O)Nc1ccc(C(=O)O)cc1	none
COCCCNc1cc(C)nc2ccccc12	none | CHT activ conf 56 | HEK293 MP dye -68
C#CCOCCOCCOCCNc1nc(N2CCOCC2)nc(N2CCN(C(=O)[C@H](Cc3cc4ccccc4[nH]3)n3cc([C@@H](N)Cc4ccc(O)cc4)nn3)CC2)n1	none
O=C(Nc1cccc(Cl)c1Cl)c1cc(S(=O)(=O)NCCc2ccccc2)ccc1F	none
COc1ccc(NC(=O)CSc2nccn2-c2ccccc2)cc1	none
COC(=O)Nc1cc(C)nc2ccccc12	CHT PAM 6.8 | CHT activ conf 35 | HEK293 MP dye -45
O=C(Nc1ccc(F)cc1F)NC1CCN(Cc2c(F)cccc2Cl)CC1	none
CC(NC(=O)COC(=O)Cc1ccsc1)c1ccccc1 (configuration not stated)	CHT PAM 6.4 | CHT activ conf inactive | HEK293 MP dye inactive
CCNC(=O)/C(C#N)=C/c1c(N2CCN(C)CC2)nc2c(C)cccn2c1=O	CHT PAM 6.3 | CHT activ conf 49 | HEK293 MP dye -53
CN(C)c1ccnc(Nc2ccccc2)c1C#N	CHT PAM 6.3 | CHT activ conf 52 | HEK293 MP dye -35
CCOc1nc(N=C(N)N)nc2c(C)cccc12	CHT PAM 6.6 (no result: MEKK2 WT-MEK5, MEKK2 mut-MEK5, MEKK3 PB1 HTS) | CHT activ conf 54 | HEK293 MP dye -60
Cc1ccc2c(c1)nc(NCCCO)n2C	none | CHT activ conf 19 | HEK293 MP dye -41
CC1=C(C(=O)OC(C)C)C(c2ccccc2)NC(=O)N1C (configuration not stated)	none
CN1CCc2c(C#N)c(N3CCCCC3)nc(N3CCOCC3)c2C1	CHT PAM 6.98 | CHT activ conf 42.8 | HEK293 MP dye -53.1
Cn1c(N)c(C(=O)COc2ccc(C#N)cc2)c(=O)n(C)c1=O	none | CHT activ conf 38.5 | HEK293 MP dye -36.4
CSc1c(CC(=O)NCCCO)n(Cc2ccccc2)c2ccccc12	none
CCN(CC)C(=O)CSc1nc2ncc(Br)cc2[nH]1	none
Cc1nn2c(NCCN(C)C)c3c(nc2c1-c1ccccc1)CCCC3	none | CHT activ conf 11.4 | HEK293 MP dye -50.7
CCN1CCN(c2nc3ccccn3c(=O)c2C=O)CC1	none | CHT activ conf 57 | HEK293 MP dye -51
CC(C)(C)n1nnnc1C(c1ccc(F)cc1)N(Cc1ccc(F)cc1)Cc1ccco1 (configuration not stated)	none
O=C(Oc1cccc(C(=S)N2CCOCC2)c1)c1cc([N+](=O)[O-])cc([N+](=O)[O-])c1	none
CC(C)CCOC(=O)/C(=C/c1ccco1)NC(=O)/C=C/c1ccccc1	CHT PAM 8.44 | CHT activ conf 16.2 | HEK293 MP dye inactive
O=C(Cc1ccc(F)cc1)c1ccc(O)cc1O	none
Fc1ccc(-c2nc3ccncc3[nH]2)cc1	CHT PAM 7.92 | CHT activ conf 59.4 | HEK293 MP dye -64.8
CC[n+]1c(/C=C/Nc2ccccc2)oc2ccccc21	none | CHT activ conf 41.4 | HEK293 MP dye -35
CSc1ccccc1NC(=O)CN1CCCCC1	none
CN1CCN(c2ccc(Cl)cc2NC(=O)c2cc(=O)[nH]c3ccccc23)CC1	none (no result: CHT PAM, CHT inh, MEKK2 WT-MEK5, MEKK2 mut-MEK5, MEKK3 PB1 HTS)
O=C(NC1CCCCC1)C(c1cccs1)N(Cc1cccs1)C(=O)c1ccco1 (configuration not stated)	none | CHT activ conf 29 | HEK293 MP dye inactive
CCCCN(CCCNC(=O)c1ccc(CS(=O)(=O)c2c(Cl)cccc2Cl)o1)Cc1ccccc1	none | CHT activ conf 43.9 | HEK293 MP dye -41.7

Compound activity as filed in PubChem.
